Records with an inconclusive call do not appear. A call without a number means that no potency is given here. Activity calls are given as the source filed them. Calls follow the shape of the dose curve; as a rule, active = well fitted cell-killing curve with a large enough effect in the repeat runs; inconclusive = weak or mixed curves, or effect the other way; inactive = flat fitted curve, though single readings scatter.
Columns and labels:
[1] = cAMP Responsive Elements (CRE) small molecule antagonists, cell-based qHTS assay: qHTS cell viability counter screen (AID 2060913); also: nearly all actives have a fitted effect of over 40% in size
How it was run: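 Cytotoxicity counter screen multiplexed with the CRE-bla antagonist read: HEK293T cells in DMEM with dialyzed FBS and 25 mM HEPES were treated 3 hrs under 0.25 uM final NKH477, then viability measured by CellTiter-Glo luminescence.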

[2] = cAMP Responsive Elements (CRE) small molecule agonists, cell-based qHTS assay: qHTS cell viability counter screen (AID 2060914);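 also: viability read after 3 h of compound exposure; nearly all actives have a fitted effect of over 50% in size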
How it was run: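 Cytotoxicity counter screen multiplexed with the CRE-bla reporter assay in HEK 293T cells: 3 h compound exposure at 37 °C, followed by CellTiter-Glo luminescence measured in the same wells.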
Potency is read from the fitted curve at half-maximal effect.

SMILES	Potency [1]	Potency [2]
CNC(C)Cc1ccc2c(c1)OCO2 (stereo not given)	inactive	inactive
C[C@]12CCC(=O)C=C1CC[C@@H]1[C@@H]2CC[C@@]2(C)[C@H]1CC[C@]2(C)O	inactive	inactive
CC[N+](CC)(CC)CC	inactive	inactive
CCCCCCCCCCCCCC[P+](CCCCCC)(CCCCCC)CCCCCC (tested in a mixture with another compound)	24.3 µM (active)	21.7 µM (active)
CCCCCC[n+]1ccccc1	inactive	inactive
BrCCCCBr	inactive	inactive
O=CC(Br)(Br)Br	inactive	inactive
COC(=O)c1ccccc1S(=O)(=O)NC(=O)Nc1nc(C)nc(OC)n1	inactive	inactive
COP(=S)(OC)Oc1ccc(S(N)(=O)=O)cc1	inactive	inactive
CN(C)NC(=O)CCC(=O)O	inactive	inactive
O=S(=O)(Oc1ccc(Cl)cc1)c1ccc(Cl)cc1	inactive	inactive
c1ccc2cc3c(cc2c1)-c1cccc2cccc-3c12	inactive	inactive
NC(=O)CN1CCCC1=O	inactive	inactive
CNC(=O)N(C)c1nnc(C(C)(C)C)s1	inactive	inactive
C[C@]12CCC(=O)C(O)=C1CC[C@@H]1[C@@H]2CC[C@]2(C)C(=O)CC[C@@H]12	inactive	inactive
C=CC(=O)[O][Sn]([CH2]CCC)([CH2]CCC)[CH2]CCC	8.63 µM (active)	6.86 µM (active)
C[Si](Cn1cncn1)(c1ccc(F)cc1)c1ccc(F)cc1	inactive	inactive
O=[N+]([O-])O[C@H]1CO[C@H]2[C@@H]1OC[C@H]2O[N+](=O)[O-]	inactive	inactive
O=P1(NCCCl)OCCCN1CCCl (stereo not given)	inactive	inactive
Cc1[nH]c(=O)n(C(C)(C)C)c(=O)c1Cl	inactive	inactive
ClSC(Cl)(Cl)Cl	inactive	inactive
O=C(NC(=O)c1c(F)cccc1F)Nc1cc(Cl)c(F)c(Cl)c1F	inactive	inactive
N#Cc1ccc(O)cc1	inactive	inactive
Clc1ccc(C2(Cn3cncn3)OCCO2)c(Cl)c1	inactive	inactive
CCCC[N+]1(C)[C@@H]2CC(OC(=O)[C@H](CO)c3ccccc3)C[C@H]1[C@@H]1O[C@@H]12 (stereo not given in full)	inactive	inactive
